PNC inhibitor: blocks assembly of the perinucleolar compartment | PC3M PTB-GFP, PNC prevalence imaging, 16 h; stronger effect = lower value | activity change (PNC), negative = inhibition, % at 10 µM | 140,000 compounds, 3.1% hits | AID 2417;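 active means readout at or below -70, meaning at least 70% loss of cells showing the perinucleolar compartment, a nuclear body marking cancer cells; inconclusive means readout between -30 and a set limit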
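Read-out is percentage of cells bearing a perinucleolar compartment, from automated 20x imaging of fixed, Hoechst-stained PC3M PTB-GFP cells. Cells were seeded 4 h, then exposed 16 h to compound (23 nl of library stock) in duplicate plates.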
12-hLO inh: 12-hLO (ALOX12) enzyme inhibition | purified 12-hLO, xylenol orange hydroperoxide absorbance | Potency, µM (series often up to 57.1 µM), usual class: inhibitors | 150,000 compounds, 0.12% hits | AID 1452; active means well fitted curve in the direction sought with a large enough effect; inconclusive means small, poorly fitted or top-dose-only effect, or another doubt; inactive means no such curve, though single readings can be large; an effect the other way counts as inactive or inconclusive; further: nearly all actives have a fitted effect of over 55% in size
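150 nM 12hLO, 25 mM Hepes pH 7.0 + 0.01% Triton X-100; cpd preinc 15 min RT; 40 uM arachidonic acid, 30 min RT; Fe-XO 30 min; A573/A405 ratio as read-out.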
IMPase inh: membrane-permeable compound that blocks inositol monophosphatase; 120,000 tested, under 10 active; AID 901; CHO-M1 cells, IP1 accumulation, HTRF TR-FRET ratio; P97697; inhibition (IP1 accumulation), % at 46.1 µM; active means well fitted curve in the direction sought with a large enough effect in the signal ratio, not every such curve was filed as active; inconclusive means small, poorly fitted or top-dose-only effect, or a change in a side signal; inactive means no such curve, though single readings can be large or run the other way; the % refers to the signal ratio;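 further: cells stimulated with carbachol in lithium chloride buffer; higher means more IMPase inhibition seen as more IP1 and lower FRET ratio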
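In this qHTS, compounds (final up to 46 uM) act on CHO-M1 cells that are then activated through the M1 receptor with carbachol, in pH 7.4 buffer containing 50 mM LiCl, for 30 min. IP1 accumulation is quantified by the IP-One immunoassay.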
IMPase Li cell: membrane-permeable IMPase blocker, potentiated with lithium; CHO-M1 cells, IP1 TR-FRET (IP-One), carbachol + lithium; Potency, µM (top dose mostly 59.4 µM), usual class: inhibitors; 210,000 compounds, 0.35% hits; AID 1457; active means well fitted curve in the direction sought with a large enough effect; inconclusive means small, poorly fitted or top-dose-only effect, or another doubt; inactive means no such curve, though single readings can be large; an effect the other way counts as inactive or inconclusive;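 further: IP1 builds up when IMPase is blocked and the TR-FRET signal falls; nearly all actives have a fitted effect of over 50% in size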
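Test compounds were applied to CHO-M1 cells previously cultured for 16–30 h at 2000 per well. A small lithium amount accompanied them; after 30 min at 37C, IP1 was quantified by TR-FRET.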
HPGD inh: blocks human HPGD enzyme activity; purified HPGD, NADH fluorescence kinetic, PGE2 substrate; AID 894; 150,000 compounds, 4.3% hits; P15428; Potency, µM, usual class: inhibitors
Target sequence (P15428 whole entry, looked up): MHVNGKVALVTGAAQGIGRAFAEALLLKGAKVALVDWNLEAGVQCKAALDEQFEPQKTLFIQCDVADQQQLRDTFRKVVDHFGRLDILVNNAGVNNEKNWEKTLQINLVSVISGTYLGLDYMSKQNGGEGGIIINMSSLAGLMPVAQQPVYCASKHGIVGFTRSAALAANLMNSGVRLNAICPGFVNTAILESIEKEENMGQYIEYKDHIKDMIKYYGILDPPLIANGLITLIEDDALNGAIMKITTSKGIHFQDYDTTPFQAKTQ
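NADH formation kinetics: reaction with 30 uM PGE2 and 1 mM NAD+ (final), 20 nM enzyme, Tris-HCl pH 8 with Tween 20, after 15 min compound preincubation at room temperature. Fluorescence change, last versus first of five reads.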
ALDH1A1 block: ALDH1A1 (human) enzyme inhibition. P00352. Purified ALDH1A1, NADH fluorescence, propionaldehyde substrate. Potency, µM (series often up to 75.3 µM), actives largely listed as inhibitors. 220,000 compounds, 7.3% hits
Target sequence (P00352 whole entry, looked up): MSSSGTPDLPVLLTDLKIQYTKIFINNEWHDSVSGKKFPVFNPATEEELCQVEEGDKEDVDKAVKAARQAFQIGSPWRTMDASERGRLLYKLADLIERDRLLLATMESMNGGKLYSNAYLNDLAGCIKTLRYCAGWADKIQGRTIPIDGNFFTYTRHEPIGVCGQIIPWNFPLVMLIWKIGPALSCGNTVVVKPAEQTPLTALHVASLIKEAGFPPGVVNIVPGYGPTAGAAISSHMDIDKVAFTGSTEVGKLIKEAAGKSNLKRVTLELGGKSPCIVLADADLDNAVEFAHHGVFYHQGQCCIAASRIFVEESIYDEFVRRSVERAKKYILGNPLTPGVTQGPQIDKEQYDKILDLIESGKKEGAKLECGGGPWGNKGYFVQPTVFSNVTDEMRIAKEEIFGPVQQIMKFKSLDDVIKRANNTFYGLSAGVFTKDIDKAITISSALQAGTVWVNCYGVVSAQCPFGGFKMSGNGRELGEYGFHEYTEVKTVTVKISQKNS
Of the large screens only hits and unclear results are named; the others gave an inactive call. Hits are enriched below; roughly 11% of the tested compounds scored in any of these assays. Unless noted, the call rests on the fitted dose curve; in most records, active means well fitted inhibition curve with a large enough effect (not every such curve was filed as active); inconclusive means small, poorly fitted or top-dose-only effect, or another doubt; inactive means no such curve, though single readings can be large or run the other way.

O=S(=O)(c1ccccc1)c1nc(-c2ccccc2)oc1N1CCOCC1	ALDH1A1 block 3.5µM (no result: PNC inhibitor, 12-hLO inh, IMPase inh, HPGD inh)
N#C/C(=C\c1cc([N+](=O)[O-])c(N2CCOCC2)cc1N1CCOCC1)c1nc2ccccc2[nH]1	HPGD inh 14µM
CCNc1ncc2nc(-c3cccs3)c(=O)n(-c3ccccc3)c2n1	ALDH1A1 block inconclusive (no result: PNC inhibitor, 12-hLO inh, IMPase inh, HPGD inh)
COc1ccc(CN(C)CC(=O)Nc2sc3c(c2C#N)CCC3)cc1OC	ALDH1A1 block 14µM (no result: PNC inhibitor, 12-hLO inh, IMPase inh, HPGD inh)
C/C=C(\C)C(=O)C[Si](C)(C)c1ccccc1	none (no result: PNC inhibitor, 12-hLO inh, IMPase inh)
CC(C)N=c1scc(-c2ccco2)n1/N=C/c1ccc(O)c(O)c1	12-hLO inh inconclusive, HPGD inh 32µM
FC(F)(F)c1cccc(NC(=S)NNC(=S)NCc2ccccc2)c1	12-hLO inh inconclusive, HPGD inh inconclusive, ALDH1A1 block 0.562µM
COCCNc1ncnc2ccc(-c3ccccc3OC)cc12	ALDH1A1 block inconclusive (no result: PNC inhibitor, 12-hLO inh, IMPase inh, HPGD inh)
Cc1cc(C(=O)CCC(=O)N2CCN(S(=O)(=O)c3cccs3)CC2)c(C)s1	PNC inhibitor -100
CCN(CC)c1ccc(/C=N/NS(=O)(=O)c2ccc(C)c([N+](=O)[O-])c2)cc1	PNC inhibitor inconclusive, ALDH1A1 block 20µM (no result: IMPase Li cell, HPGD inh)
CC1CN=C(N(C(=O)Nc2ccccc2)c2ccc(S(=O)(=O)N3CCOCC3)cc2)S1 (stereo not given)	HPGD inh 20µM
NC(N)=N/N=C\c1ccc(C2CCNCC2)cc1	none (no result: PNC inhibitor, IMPase inh)
FC(F)(F)c1ccccc1-c1nc(NCCN2CCOCC2)c2ccccc2n1	none (no result: PNC inhibitor, 12-hLO inh, IMPase inh, HPGD inh)
Cc1cc(NS(=O)(=O)c2ccc(NC(=O)COc3ccc(Cl)cc3)cc2)nc(C)n1	none (no result: PNC inhibitor, 12-hLO inh, IMPase Li cell, HPGD inh, ALDH1A1 block)
O=C1CN(C(=O)c2ccc(Br)o2)C(c2ccc(F)cc2)c2cc(Cl)ccc2N1 (stereo not given)	PNC inhibitor inconclusive, ALDH1A1 block 22µM
COc1ccccc1NC(=O)CN1CCN(Cc2ccccc2)CC1	PNC inhibitor -87, ALDH1A1 block 10µM
CCOC(=O)c1sc2nc(NC(=O)COc3ccccc3)sc2c1C	IMPase Li cell 13µM, HPGD inh inconclusive, ALDH1A1 block inconclusive
Cc1noc(C)c1-c1nccc(N(C)Cc2ccco2)n1	ALDH1A1 block 14.1µM (no result: PNC inhibitor, 12-hLO inh, IMPase inh, HPGD inh)
Cn1c(N2CCOCC2)c(/C=N/OC(=O)c2ccc(F)cc2)c2ccccc21	PNC inhibitor -99
Cc1cc(O)c(/C=N/Nc2ccccc2)c(=O)o1	12-hLO inh inconclusive, ALDH1A1 block 7.9µM
COc1cccc(CC(NC(C)=O)C(=O)NC2CCN(c3nnnn3-c3ccccc3)CC2)c1 (stereo not given)	ALDH1A1 block 14.1µM
CC(=O)c1sc(NC(=O)CCOc2ccccc2)nc1C	ALDH1A1 block inconclusive (no result: PNC inhibitor, 12-hLO inh, IMPase inh, HPGD inh)
COc1ccc(CC(NC(C)=O)C(=O)NC2CCN(C(=O)NCc3ccccc3)CC2)cc1OC (stereo not given)	none
O=C(COC(=O)C12CC3CC(CC(C3)C1)C2)Nc1ncc(Cl)cc1Cl	PNC inhibitor -88.4, IMPase inh inconclusive, ALDH1A1 block inconclusive
COc1ccccc1C(=O)Nc1cc2c(cc1N1CCCCC1)n(C)c(=O)n2C	none (no result: PNC inhibitor, 12-hLO inh, IMPase Li cell, HPGD inh, ALDH1A1 block)
CCN(Cc1ccccc1)C(=O)c1ccc(Cl)cc1[N+](=O)[O-]	none (no result: PNC inhibitor, 12-hLO inh, IMPase inh, HPGD inh)
COCC1=Cc2cc3c(cc2C(C(C(=O)OC)C(=O)OC)N1C(=O)OC)OCO3 (stereo not given)	none (no result: PNC inhibitor, IMPase inh)
CN(C1=C(NC(=O)c2ccccc2)C(=O)c2ccccc2C1=O)C1CCS(=O)(=O)C1 (stereo not given)	ALDH1A1 block inconclusive (no result: IMPase inh)
COC(=O)C(C)Sc1nc2c(c(=O)[nH]c(=O)n2C)n1CCCc1ccccc1 (stereo not given)	ALDH1A1 block inconclusive
COc1ccc(NC(=O)Nc2sc(=S)n(C)c2C)cc1	ALDH1A1 block 16µM (no result: PNC inhibitor, 12-hLO inh, IMPase inh, HPGD inh)
CCOC(=O)CNC(=O)CSc1nc2cccnc2n1Cc1ccccc1	PNC inhibitor -80, ALDH1A1 block inconclusive
Cc1ccc(C)c(-c2ccc(C(=O)O)o2)c1	HPGD inh inconclusive, ALDH1A1 block inconclusive (no result: PNC inhibitor, IMPase inh)
O=C(Nc1ccccc1F)Nc1ccccc1N1CCCCC1	none (no result: PNC inhibitor, 12-hLO inh, IMPase inh, IMPase Li cell, HPGD inh)
Nc1ccccc1C(=O)N(Cc1ccccc1)Cc1ccccc1	PNC inhibitor -100.0
Nc1nc(CN2CCN(Cc3ccc4c(c3)OCO4)CC2)nc(Nc2ccccc2)n1	PNC inhibitor -129
Cc1nn(-c2ccccc2)c2c1C(c1ccc([N+](=O)[O-])cc1)C(C#N)=C(N)O2 (stereo not given)	ALDH1A1 block 14µM (no result: PNC inhibitor, 12-hLO inh, IMPase inh, IMPase Li cell, HPGD inh)
CCN(Cc1ccccc1)c1ccc(/C=N/NS(=O)(=O)c2cccc([N+](=O)[O-])c2)cc1	ALDH1A1 block 6.3µM (no result: IMPase inh)
COc1ccc(OC(C)C(=O)N2CCc3ccccc3C2)cc1 (stereo not given)	HPGD inh 25µM
CCCSC1=N/C(=C\c2ccsc2)C(=O)S1	none
CC(=O)NC1=C(NC2CCS(=O)(=O)C2)C(=O)c2ccccc2C1=O (stereo not given)	IMPase inh inconclusive, HPGD inh 11.2µM
CC(Oc1ccccc1Cl)C(=O)N1CCOCC1 (stereo not given)	HPGD inh 28µM, ALDH1A1 block inconclusive (no result: IMPase inh)
COc1ccc(N(C(=O)c2cccc([N+](=O)[O-])c2)S(=O)(=O)c2cccs2)cc1	ALDH1A1 block 25µM (no result: PNC inhibitor, 12-hLO inh, IMPase inh, HPGD inh)
Cc1ccc(C(=O)CCC2CCCCC2=O)cc1 (stereo not given)	PNC inhibitor inconclusive
CN(Cc1ccccc1)S(=O)(=O)c1ccc2c(c1)NC(=O)CC(=O)N2	ALDH1A1 block inconclusive (no result: IMPase inh)
Cc1ccc(-c2noc(CCC(=O)NCCN3CCOCC3)n2)cc1	none
CCC1(C(=O)OC)NC(c2ccco2)C2C(=O)N(c3ccc(F)cc3)C(=O)C21 (stereo not given)	ALDH1A1 block 18µM (no result: PNC inhibitor, 12-hLO inh, IMPase inh, HPGD inh)
C=C(C)COc1ccc(-c2[nH]ncc2-c2ccccc2OC)c(O)c1	12-hLO inh inconclusive, ALDH1A1 block 25.1µM
Cn1c(C(=O)N2CCN(C3CCCCC3)CC2)cc2c(=O)n(C)c3ccccc3c21	none
CCNc1nc(N)nc(Oc2ccc(OCCOc3ccc(Cl)cc3Cl)nn2)n1	PNC inhibitor inconclusive, HPGD inh 1µM
Cc1ccccc1NC(=S)Nc1ccc2cn[nH]c2c1	ALDH1A1 block inconclusive (no result: PNC inhibitor, 12-hLO inh, IMPase inh, HPGD inh)
Cc1nn2cc(-c3ccccc3)nc2[nH]c1=O	PNC inhibitor inconclusive, IMPase inh inconclusive (no result: IMPase Li cell, HPGD inh)
O=C1c2cccc(OCC(=O)N3CCCc4ccccc43)c2CCN1Cc1ccc(Br)cc1	ALDH1A1 block 7.94µM
COc1ccc(COC(=O)N/N=C2/C[C@@H](O)[C@@H](O)[C@@H]3[C@@H]4C(=O)N(c5cccc(Oc6ccccc6)c5)C(=O)[C@H]4CC[C@@H]23)cc1	none (no result: PNC inhibitor, 12-hLO inh, IMPase inh, IMPase Li cell, HPGD inh)
O=C(CCCc1ccccc1)NCCC1=CCCCC1	ALDH1A1 block inconclusive (no result: PNC inhibitor, 12-hLO inh, IMPase inh, HPGD inh)
Cc1nn(-c2cccc(Cl)c2)c2c1C(c1ccncc1)C(C#N)=C(N)O2 (stereo not given)	ALDH1A1 block 10µM
